Screening data (PubChem)
This is a sample that favours compounds with a hit; in the whole collection about 2.4% have one here.
D2 PAM-1: Beta-Arrestin HTS for Positive Allosteric Modulators of the Human D2 Dopamine Receptor: Potentiators. D(2) dopamine receptor (Homo sapiens), P14416. 360,000 tested, 0.23% active. AID 624464, 2012. DiscoveRx D2 beta-arrestin cells, luminescence, 90 min; 100% = 57 uM dopamine signal. potentiation, % (no concentration beside the values); in the data active = potentiation above about 50%; inconclusive = mostly about 30% to 49%
Target sequence (P14416 whole entry, looked up): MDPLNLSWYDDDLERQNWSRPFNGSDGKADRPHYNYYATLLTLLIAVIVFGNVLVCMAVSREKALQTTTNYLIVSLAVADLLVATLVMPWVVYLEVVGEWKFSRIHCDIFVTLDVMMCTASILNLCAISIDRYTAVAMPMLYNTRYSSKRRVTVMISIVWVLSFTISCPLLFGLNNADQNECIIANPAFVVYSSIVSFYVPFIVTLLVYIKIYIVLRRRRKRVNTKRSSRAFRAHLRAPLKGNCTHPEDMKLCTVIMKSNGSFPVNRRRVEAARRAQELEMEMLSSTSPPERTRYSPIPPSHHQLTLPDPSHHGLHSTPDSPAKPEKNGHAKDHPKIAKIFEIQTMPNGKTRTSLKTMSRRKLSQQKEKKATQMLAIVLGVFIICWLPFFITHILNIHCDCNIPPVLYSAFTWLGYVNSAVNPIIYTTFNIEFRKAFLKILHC
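PathHunter beta-arrestin assay in DiscoveRx D2 cells. Compounds were added with an EC20 of dopamine (50 nM final) for 90 min at 37 deg C. Luminescence was read 1 h after detection reagent, with 57 uM dopamine as the EC100 control.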
D2 ag-1: HTS Assay for Allosteric Agonists of the Human D2 Dopamine Receptor: Primary Screen for Agonists; 340,000 tested, 0.53% active; HEK293 T-REx D2 cells, calcium flux agonist mode; activation, % at 2 µM; AID 485358, 2010; D(2) dopamine receptor (Homo sapiens), P14416;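 active = activation over 3 SD above normal in the single-dose calcium agonist read, cut at about 30% in these data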; note: 0% is about no effect
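Agonism is scored from calcium flux in a force-coupled, inducible HEK293 cell line expressing D2, read kinetically for 180 s after compound addition against dopamine controls.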
D2 antag: HTS Assay for Allosteric Antagonists of the Human D2 Dopamine Receptor: Primary Screen for Antagonists. D(2) dopamine receptor (Homo sapiens), P14416. HEK293 TREx D2 cells, calcium flux, dopamine EC80. inhibition, % at 10 µM. 340,000 tested, 2% active. AID 485344, 2010; in the data active = inhibition above about 30%; inactive = below that, where a call was filed; note: 0% is about no effect
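Tetracycline-induced HEK293 TREx cells expressing D2 receptor forced-coupled to calcium signalling, loaded with no-wash calcium dye. Compounds added and calcium flux read 180 s, then dopamine added at EC80 and read a further 180 s.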
D2 ag-2: Beta-Arrestin HTS for Positive Allosteric Modulators of the Human D2 Dopamine Receptor: Agonists; activation, % (concentration not given with the values); DiscoveRx PathHunter D2 beta-arrestin, luminescence, 90 min; 100% = 57 uM dopamine signal; 360,000 tested, 0.084% active; D(2) dopamine receptor (Homo sapiens), P14416; in the data active = activation above about 40%; inconclusive = between about 15% and that limit
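DiscoveRx PathHunter D2 beta-arrestin cells (2,100/well) attached overnight, then compound-stimulated 90 min at 37 C in HBSS/10 mM HEPES/0.1% Tween-20 buffer; beta-galactosidase complementation read by luminescence after 1 h at ambient temperature. Dopamine 57 uM final (EC100) as control.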
D2 PAM-2: HTS Assay for Positive Allosteric Modulators of the Human D2 Dopamine Receptor: Primary Screen for Potentiators | HEK293 T-REx D2, calcium flux, EC20 dopamine potentiation | potentiation, % at 10 µM | D(2) dopamine receptor (Homo sapiens), P14416 | AID 485347, 2010 | 340,000 tested, 0.34% active;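 active = potentiation over 3 SD above the plate norm, cut at about 30% in these data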; note: 0% is about no effect
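Primary screen. Calcium kinetics in induced HEK293 T-REx D2 cells: compound pre-addition 180 s, EC20 dopamine, 180 s more.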
D3 ag: qHTS of D3 Dopamine Receptor Agonist: D3 Dopamine Receptor B-arrestin Agonist Confirmatory Assay; DiscoveRx D3 beta-arrestin cells, luminescence, 90 min; AID 720506, 2013; 2,300 tested, 4% active; Potency, µM (series often up to 76.9 µM), inactives show at the top dose activation, usual class: activators; shares compounds with D2 ag-1;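 note: potency is the fitted concentration of half-maximal effect; 100% = dopamine control response; nearly all actives have a fitted effect of over 70% in size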
D2 ag-3: qHTS of D3 Dopamine Receptor Agonist: D2 Dopamine Receptor B-arrestin Agonist Counterscreen | shares compounds with D2 ag-1 | DiscoveRx PathHunter D2 beta-arrestin, luminescence, 90 min; response scale: percent relative to full dopamine signal | 2,300 tested, 5.9% active | Potency, µM (doses to about 76.9 µM), for inactives: at the highest dose activation, hits mostly activators; note: potency is the fitted concentration of half-maximal effect; % of control where 0% means no effect; nearly all actives have a fitted effect of over 70% in size
Numbers without * were called inactive; ? = inconclusive; / = no result given; ! = not active in a repeat. Unless noted, calls come from the whole dose curve; as a rule, active = well fitted activation curve with a large enough effect; inconclusive = small, poorly fitted or top-dose-only effect; inactive = flat fitted curve, though single readings scatter.

SMILES	D2 PAM-1	D2 ag-1	D2 antag	D2 ag-2	D2 PAM-2	D3 ag	D2 ag-3
CCn1cc(C(=O)NCCc2ccc(Cl)cc2)c(=O)c2cc(S(=O)(=O)N(C)C)ccc21	-4	0	-9	1	7	/	/
CC(Oc1ccccc1)C(=O)NC1CCCCCCC1 (stereo unspecified)	-11	0	-12	4	7	/	/
Cc1ccc(S(=O)(=O)N2CCN(C(=O)CN3CCc4ccccc4C3)CC2)cc1	-12	15	3	2	-18	/	/
CCC1(CC)NC(=O)N(CC(=O)OCC(=O)Nc2ccc(OC(F)(F)F)cc2)C1=O	-3	1	61*	0	6	-1%	-2%
C=CCn1c(SCC(=O)c2ccc(O)c(O)c2)nnc1-c1cccc(OC)c1	-4	41*	2	1	-45	5%	9%
CCOC(=O)N1CCN(C(=O)COC(=O)COc2c(C)cc(C)cc2C)CC1	-5	/	/	-5	/	/	/
CCOC(=O)N1CCN(C/C(Cl)=C/c2ccccc2)CC1	2	49*	8	?	-21	-1%	16%
CCn1c(N2CCN(S(=O)(=O)c3ccccc3)CC2)nc2ccccc21	-1	-1	20	?	19	?	19%
Cn1c2ccccc2c2cnn(CC(=O)NCCCN3CCN(c4ccccc4F)CC3)c(=O)c21	-7	69*!	63*	3	-24	13%	26%
CC1(C)C(c2cccs2)=[N+]([O-])C2(CCCCC/C2=N\O)N1O (stereo unspecified)	?	-1	5	5	12	/	/
O=C(NCC(c1ccco1)N1CCN(c2ccccc2)CC1)c1cccs1 (stereo unspecified)	-7	5	27	11	12	14%	17%
CC(COc1ccccc1)NC(C)C(O)c1ccc(O)cc1 (stereo unspecified)	-21	77*	90*	13	-27	2%	16%
Cc1ccc([N+](=O)[O-])c(OCCN2CCNCC2)c1	-4	68*	71*	-1	-17	?	4%
CCCCC/C=C/C1=CC(=O)C[C@H](c2ccc3c(c2)OCO3)C1	-10	0	31*	-3	-4	-5%	-1%
C=CCNC(=S)N1CCN(CCN=CC2=C(O)CC(c3ccc(Cl)cc3)CC2=O)CC1 (stereo unspecified)	7	1	-18	2	23	/	/
Cc1ccc(S(=O)(=O)N2CCOCC2)cc1NC(=O)CNCc1ccccn1	-4	52*	33*	?	-12	7.9µM*	?
O=S(=O)(c1cc(Cl)ccc1Cl)N1CCc2ccccc21	2	61*	37*	-1	-17	-5%	4%
CCOc1ccc(-n2nc(CO)c(C(=O)NCc3ccc(Cl)cc3)n2)cc1	/	0	/	/	3	/	/
O=C(CN1C(=O)NC2(CCCC2)C1=O)Nc1nc(-c2ccc(F)cc2)cs1	1	1	13	-2	3	-7%	3%
CS(=O)(=O)Nc1ccccc1C(=O)Nc1cc(Cl)cc(Cl)c1	-6	7	-1	-2	3	19%	23%
COc1cccc(C(=O)NC2CCCC2)c1	-9	0	-1	6	0	/	/
O=c1c2cc([N+](=O)[O-])ccc2nc(CN2CCN(c3ccccn3)CC2)n1-c1ccccc1F	-3	27	-24	0	-21	13%	8%
Cc1ccc(NC(=O)Cn2c(=O)n(Cc3nc(-c4ccccc4)no3)c(=O)c3cc4c(cc32)OCO4)cc1F	/	2	/	/	3	/	/
COc1ccccc1C(=O)NCCN1CCN(c2ccccc2)CC1	?	72*	83*	?	-13	?	?
O=C(Nc1cccc(Cl)c1)c1ccc2sc([C@H]3C[C@H](O)[C@@H](CO)O3)nc2c1	-6	/	/	-1	/	/	/
SMILES	D2 PAM-1	D2 ag-1	D2 antag	D2 ag-2	D2 PAM-2	D3 ag	D2 ag-3
Cn1c(CC(=O)NNC(=O)c2ccccc2[N+](=O)[O-])nc2ccccc21	-6	2	-19	-4	-10	-4%	0%
CC(C)CNC(=O)CN(C1CCCCC1)S(=O)(=O)c1ccccc1	-2	0	25	-3	-8	-7%	-2%
O=S(=O)(NCc1ccc(F)cc1)c1ccc2[nH]c3c(c2c1)CCCC3	/	1	/	/	-1	/	/
COC(=O)Cn1ncc(N(C)Cc2ccccc2)c(Cl)c1=O	-4	0	1	-2	-12	/	/
O=[N+]([O-])c1ccc(-c2ccc(C=Nc3cccc4ccccc34)o2)cc1	14	-1	-4	0	4	/	/
O=C(Nc1ccc(F)cc1F)c1ccc(-n2cnnc2)cc1	/	0	/	/	9	/	/
COc1ccc(CCNC(=O)CSc2ccccc2)cc1OC	2	1	-13	-1	8	/	/
C[C@@H]1CCCCCCCCC(=O)OCCN1C(=O)OC(C)(C)C	0	1	13	-1	-4	2%	2%
C=CCn1c(-c2sc3nc(C)cc(C)c3c2N)n[nH]c1=S	2	-2	32*	3	4	13%	-13%
Cc1ccc(C(C)C)c(OCc2n[nH]c(=S)o2)c1	-7	0	-6	2	14	/	/
CCCCCn1c(=O)c(C(=O)c2ccccc2)nc2ccccc21	2	0	1	0	16	/	/
CCOC(=O)C1(C(=O)OCC)NC(=O)CC1CC(C)C (stereo unspecified)	-9	/	/	-2	/	/	/
O=C(NCCN1CCN(c2ccccc2)CC1)c1cccn2c(=O)c3cc(Cl)ccc3nc12	-14	0	11	-2	6	/	/
COc1ccc(/[N+]([O-])=C/c2ccco2)cc1	0	1	-8	6	-2	4%	10%
CC(C)(C)C1CCC(OCC(O)CN2CCN(c3ccccn3)CC2)CC1 (stereo unspecified)	20	62*	63*	?	-32	0.63µM*	20µM*
Cc1ccc(NC(=O)COC(=O)COc2cccc3c2OC(C)(C)C3)c(C)c1	-8	0	0	-6	0	/	/
